ERb coact inh: inhibitors of ERβ-SRC1 coactivator interaction, primary screen, biochemical, TR-FRET, ERβ LBD, SRC-1 peptide; Estrogen receptor beta (Homo sapiens), Q92731; TR-FRET ER-beta LBD / SRC1-Cy5 peptide binding; receptor agonist-loaded with 1 µM estradiol; inhibition, % at 25.6 µM; 86,000 tested, 1.3% active;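 active means compounds whose percent inhibition of the receptor-coactivator binding signal exceeds about 50% in the single-dose screen, limit read from the data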;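 further: 0% = receptor plus peptide wells without compound and 100% = peptide-only wells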
Target sequence (Q92731 whole entry, looked up, the tested form may be a part): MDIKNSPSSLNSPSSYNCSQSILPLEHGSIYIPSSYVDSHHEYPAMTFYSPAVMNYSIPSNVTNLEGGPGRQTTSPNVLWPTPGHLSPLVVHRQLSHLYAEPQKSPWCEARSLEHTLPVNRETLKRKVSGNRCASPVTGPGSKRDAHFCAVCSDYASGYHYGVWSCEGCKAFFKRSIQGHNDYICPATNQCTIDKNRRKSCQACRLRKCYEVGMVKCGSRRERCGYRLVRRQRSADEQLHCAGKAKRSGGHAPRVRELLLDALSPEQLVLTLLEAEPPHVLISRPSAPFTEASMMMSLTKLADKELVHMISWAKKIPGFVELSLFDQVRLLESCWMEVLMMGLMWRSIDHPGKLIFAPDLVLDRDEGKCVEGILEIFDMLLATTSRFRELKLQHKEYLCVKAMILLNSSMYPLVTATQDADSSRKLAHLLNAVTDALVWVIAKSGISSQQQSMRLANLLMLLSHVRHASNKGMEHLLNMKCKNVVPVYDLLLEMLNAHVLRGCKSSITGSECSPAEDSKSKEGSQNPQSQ
NFkB transloc pot: enhancers of NFkB p65 translocation in HUVEC – imaging, IL-1B stimulus, high-content imaging, primary screen; HUVEC IL-1B NFkB p65 nuclear translocation imaging; activation, % at 2 µM; 94,000 tested, 0.3% active; AID 819, 2007;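 active means activation above 40%, about the mean plus 3 SD, also judged a hit on visual image review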;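 further: percent activation is computed from the nuclear over cytoplasmic p65 intensity ratio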
ERa SRC1 pot: enhancers of ERα–SRC-1 coactivator binding, primary screen, biochemical, TR-FRET, ERα LBD, low estradiol; Estrogen receptor (Homo sapiens), P03372; TR-FRET ERalpha-LBD/SRC-Cy5 coactivator binding, 2 h; 100 = basal binding, no effect; coactivator binding (% of control), % at 25.6 µM; 86,000 tested, 1.3% active; in the data active means activity above about 200%;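 further: binding measured in presence of low estradiol as agonist stimulus; 0% = peptide alone without receptor and 100% = receptor with peptide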
NFkB transloc inh: inhibitors of IL-1B driven NFkB p65 nuclear import, primary screen, imaging, HUVEC, IL-1B stimulus, high-content imaging. HUVEC IL-1B NFkB p65 nuclear translocation imaging. inhibition, % at 2 µM. 94,000 tested, 0.43% active;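 active means inhibition above about 30% together with a positive call from visual inspection of the well image, limit read from the data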;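 further: nuclear over cytoplasmic p65 intensity ratio measured by imaging; 0% = IL-1B stimulated DMSO wells and 100% = unstimulated DMSO wells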
IL1B cytotox: cytotoxicity in IL-1B stimulated HUVEC, primary screen, cytotoxicity control for IL-1B NFkB translocation project, imaging, Hoechst nuclear count, IL-1B stimulus | HUVEC cell count loss | cell count reduction, % at 2 µM | 94,000 tested, 0.41% active | AID 845, 2007;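 active means cell count reduction more than 3 SD above the screen-wide mean, cut at about 70% in these data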;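 further: normalized per plate to untreated control cells as the no-loss baseline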
ERa coact inh: ERα–SRC-1 coactivator interaction inhibitors, primary screen, biochemical, TR-FRET, ERα LBD, estradiol-bound; Estrogen receptor (Homo sapiens), P03372; TR-FRET ER-alpha LBD / SRC-1 peptide; inhibition, % at 25.6 µM; 86,000 tested, 1.7% active; AID 629, 2007; in the data active means inhibition above about 50%;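 further: 0% = receptor plus peptide control and 100% = peptide only without receptor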
An asterisk follows results filed as active; [ ] = another dose, or the depositor's remark. Only some compounds are listed: those with a hit (about 3.6% of all), similar ones and a draw of the others.

`CCOC(=O)C1=NN(c2cccc(Cl)c2)C2=NC(C)=C(C(=O)OC)C(c3cccs3)N12` (stereo unspecified) gave ERb coact inh -6, NFkB transloc pot 16, ERa SRC1 pot 108, NFkB transloc inh -16, IL1B cytotox -70 and ERa coact inh -8.
Cc1cccc(NC(=O)c2sccc2-n2cccc2)c1C was read as ERb coact inh -2, ERa SRC1 pot 120 and ERa coact inh -6.
`N/C(=N\c1nc2ccccc2o1)NC(=O)c1ccccc1F` gave ERb coact inh -7, NFkB transloc pot 1, ERa SRC1 pot 113, NFkB transloc inh -1, IL1B cytotox -1 and ERa coact inh -8.
Cn1nc(C(=O)NC2CCCCC2)c2ccccc2c1=O was read as ERb coact inh -7, NFkB transloc pot 16, ERa SRC1 pot 119, NFkB transloc inh -16, IL1B cytotox 2 and ERa coact inh 0.
For Cc1cc(=O)oc(C)c1C(=O)NCCN1CCOCC1 the results were ERb coact inh -1, ERa SRC1 pot 102 and ERa coact inh 6.
O=C(/C=C/c1cccs1)c1ccc(Br)cc1 was read as NFkB transloc pot 107*, NFkB transloc inh -107 and IL1B cytotox -21.
Cc1ccc(-c2nn(-c3ccccc3)cc2C=C2C(=O)CC(C)(C)CC2=O)cc1 was read as NFkB transloc pot -6, NFkB transloc inh 6 and IL1B cytotox -12.
`CCOC(=O)C1=C(c2ccccc2)O/C(=C(/C#N)C(F)(F)F)S1` gave ERb coact inh 3, NFkB transloc pot -56, ERa SRC1 pot 168, NFkB transloc inh 56*, IL1B cytotox -37 and ERa coact inh 1.
For O=C(CSc1nnc(-c2ccccc2O)o1)N1CCc2ccccc2C1 the results were ERb coact inh 27, NFkB transloc pot -4, ERa SRC1 pot 239*[fluorescence artefact?], NFkB transloc inh 4, IL1B cytotox -6 and ERa coact inh 23.
Screening CCCN(Cc1cc2cccc(C)c2[nH]c1=O)C(=O)c1cccc(OC)c1 returned NFkB transloc pot -95, NFkB transloc inh 95* and IL1B cytotox 92*.
For CCCCCCc1nc2c(=O)[nH]c3ccccc3c2o1 the results were ERb coact inh 8, ERa SRC1 pot 249*[fluorescence artefact?] and ERa coact inh 8.
NC1=NC(c2ccc(Cl)cc2)n2c(nc3ccccc32)N1 (stereo unspecified) was read as ERb coact inh -4, NFkB transloc pot 26, ERa SRC1 pot 43, NFkB transloc inh -26, IL1B cytotox 11 and ERa coact inh 26.
CCOC(=O)c1nnn(-c2nonc2N)c1-c1ccccc1 was read as ERb coact inh -18, NFkB transloc pot 42*, ERa SRC1 pot 108, NFkB transloc inh -42, IL1B cytotox 1 and ERa coact inh -17.
For CCN(CC(=O)NC1CCCC1)S(=O)(=O)c1ccc(C)cc1 the results were ERb coact inh 1, NFkB transloc pot 4, ERa SRC1 pot 120, NFkB transloc inh -4, IL1B cytotox 2 and ERa coact inh 95*[fluorescence artefact?].
COc1ccc2[nH]cc(C(=O)CN3CCN(C/C=C/c4ccccc4)CC3)c2c1 was read as ERb coact inh -12, NFkB transloc pot -36, ERa SRC1 pot 109, NFkB transloc inh 36*, IL1B cytotox 4 and ERa coact inh -18.
CN(C)c1nccc(Nc2ccccc2)c1C#N was read as ERb coact inh -12, NFkB transloc pot 0, ERa SRC1 pot 126, NFkB transloc inh 0, IL1B cytotox 1 and ERa coact inh 99*[fluorescence artefact?].
Screening COc1cccc(Nc2nc(=O)[nH]nc2C)c1 returned ERb coact inh -2, NFkB transloc pot -18, ERa SRC1 pot 104, NFkB transloc inh 18, IL1B cytotox 83* and ERa coact inh -2.
`O=C(C1COc2ccccc2O1)N1CCCC1` (stereo unspecified) gave ERb coact inh 26, NFkB transloc pot -6, ERa SRC1 pot 122, NFkB transloc inh 6, IL1B cytotox 17 and ERa coact inh 2.
C=CCc1cccc2cc(C(=O)N(CC)CC)c(=O)oc12 was read as ERb coact inh -8, NFkB transloc pot -3, ERa SRC1 pot 129, NFkB transloc inh 3, IL1B cytotox 5 and ERa coact inh -4.
Screening O=C(NCC1CCCO1)NC1CCCCC1 (stereo unspecified) returned ERb coact inh -8, NFkB transloc pot -20, ERa SRC1 pot 108, NFkB transloc inh 20, IL1B cytotox 94* and ERa coact inh -4.
`Cc1ccc(C)c2c(SC(C)C(=O)NCc3ccco3)nc(-c3ccccc3)nc12` (stereo unspecified) gave ERb coact inh -4, NFkB transloc pot 2, ERa SRC1 pot 150, NFkB transloc inh -2, IL1B cytotox 32 and ERa coact inh -4.
O=C(CSc1nnc(-c2ccco2)c(-c2ccco2)n1)Nc1ccccc1 was read as ERb coact inh 86*[fluorescence artefact?], NFkB transloc pot -7, ERa SRC1 pot 22, NFkB transloc inh 7, IL1B cytotox -3 and ERa coact inh 84*[fluorescence artefact?].
Screening Nc1c(C(=O)NCc2ccco2)sc2nc3c(cc12)C(=O)CCC3 returned ERb coact inh 85*[fluorescence artefact?], NFkB transloc pot -14, ERa SRC1 pot 77, NFkB transloc inh 14, IL1B cytotox 2 and ERa coact inh 82*[fluorescence artefact?].
Screening COc1ccc(C(=O)c2ccc(OC)c(N)c2)cc1N returned NFkB transloc pot 70*, NFkB transloc inh -70 and IL1B cytotox -13.
N#CCCCSc1nnc(-c2ccccn2)o1 was read as ERb coact inh -13, NFkB transloc pot 9, ERa SRC1 pot 102, NFkB transloc inh -9, IL1B cytotox -20 and ERa coact inh -14.
COc1cccc(-c2nc(-c3ccc(NC(=O)c4cccnc4)cc3)no2)c1 was read as ERb coact inh 18, NFkB transloc pot -6, ERa SRC1 pot 203*[fluorescence artefact?], NFkB transloc inh 6, IL1B cytotox -12 and ERa coact inh -4.

Source: PubChem
